Here are results for 50 molecules from PubChem BioAssay AID1458 (National Center for Advancing Translational Sciences (NCATS), 2008).

Hit rate of the full screen: of about 210,000 compounds, about 5,900 (2.8%) were called active. Roughly 5% stayed inconclusive and do not appear here. Shown is part of a subset that was picked to be rich in actives. Values without a mark were called inactive. Calls follow the shape of the dose curve; as a rule, active = well fitted activation curve with a large enough effect; inconclusive = small, poorly fitted or top-dose-only effect; inactive = no such curve, though single readings can be large or run the other way.
Potency is read from the fitted curve at half-maximal effect.

The experiment in a line: qHTS Assay for Enhancers of SMN2 Splice Variant Expression. Also: nearly all actives have a fitted effect of over 55% in size. As to activity change, positive = activation: % of control where 0% means no effect. The settings on record: HEK293 SMN2-luciferase splicing reporter, luminescence, 30-36 h; series mostly up to 46.1 µM; activity change, positive = activation: at the top concentration. The procedure, abridged: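 qHTS luciferase splicing reporter: luminescence rises when SMN2 exon 7 is included in transfected HEK293 cells. Compound exposure lasted 30-36 h at 37C, with 4.5 mM final sodium butyrate as control, followed by a ONE-Glo read.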
(Quantitative high-throughput screening tests each substance at several concentrations.)
Consider `CCOC(=O)c1oc2ccc(S(=O)(=O)n3nc(-c4ccccc4OC)cc3N)cc2c1C`, for which the “activity change, positive = activation” value was -4.54%. Still for that read-out and setting: to `CS(=O)(=O)n1nc(-c2ccccc2)nc1NCc1ccco1` belongs 2.41%. `O=C(Nc1nc2cc3c(cc2s1)OCCO3)c1cccc(S(=O)(=O)N2CCOCC2)c1`: the “activity change, positive = activation” value is -46.1%. Same read-out and setting: to `Cc1nc(N2CCCCC2)sc1C=O` belongs 25%; to `Cc1ccc(C(=O)Nc2ccc(OCc3cc(=O)n4c(C)csc4n3)cc2)cc1`, -4.42%; to `CCNC(=O)Cn1nc(C)n2c(cc3c(OC)cccc32)c1=O`, -2.9%. The same measure, in the same setting: to `COC(=O)c1ccccc1NC(=O)c1ccc2c(=O)n3c(nc2c1)CCCCC3` belongs 0.0369%. For the molecule `Cn1c(CN2CCOCC2)nc2cc(NC(=O)c3ccc(Cl)cc3)ccc21`, the “activity change, positive = activation” value was -66.9%. For the molecule `Cc1ccc(C(C(=O)NCc2ccco2)N(CC2CCCO2)C(=O)Cn2nnc3ccccc32)cc1` (stereo not given), the “activity change, positive = activation” value was -6.37%.

For `CC(=O)c1sc(N/N=C/c2ccc(C(C)C)cc2)nc1C`, the Potency is 17.8 µM (active). `COCCNC(=O)C(c1ccc(C)o1)N(Cc1ccccc1)C(=O)Cn1nnc2ccccc21` (stereo not given): the “activity change, positive = activation” value is 17.9%. Turning to `O=C(CN1C(=O)COc2ccc(S(=O)(=O)N3CCCCCC3)cc21)N1CCN(c2cccc(C(F)(F)F)c2)CC1`, the “activity change, positive = activation” value is -1.59%. In the case of `COC(=O)CC1Oc2ccccc2-n2cc(-c3ccccc3)nc21` (stereo not given), the “activity change, positive = activation” value is -12.5%. Turning to `CCOc1ccc(Nc2nc(Cl)nc(N3CCN(c4ccc(OC)cc4)CC3)n2)cc1`, the “activity change, positive = activation” value is -50.9%. As for `CCCOc1ccc(C(=O)NCCc2ccccc2)cc1`, the Potency is 14.1 µM (active).

Take `COc1ccc(C(=O)n2nc(-c3ccc(Cl)cc3)nc2N)cc1OC`: the Potency is 25.1 µM (active).

As for `COc1ccc(Nc2ncc3c(n2)CCN(C(=O)OC(C)(C)C)C3)cc1`, the “activity change, positive = activation” value was 19.1%. With `O=C(Nc1cc(-c2nc3ccccc3o2)ccc1Cl)c1cc([N+](=O)[O-])ccc1N1CCOCC1`, the “activity change, positive = activation” value was 7.04%. On the same count and under the same terms, then `CN1c2ccccc2-c2nc3ccccc3n2C1c1ccco1` (stereo not given), with -14.7%. For the molecule `Cc1cc([N+](=O)[O-])ccc1NC(=O)C1CCCO1` (stereo not given), the “activity change, positive = activation” value is -8.2%.

For the molecule `Cc1csc(NC(=S)Nc2cccc(Cl)c2)n1`, the Potency was 14.1 µM (active). As to `CCOc1ccc(NC(=O)c2c(NC(=O)Cc3ccccc3)sc3c2CCCCC3)cc1`, the “activity change, positive = activation” value is 0.873%. Consider `Cc1cc2nc(-c3ccc(NC(=O)c4cccnc4)cc3)oc2cc1C`, for which the Potency was 12.6 µM (active). For the molecule `O=c1oc2ccccc2cc1-c1csc(Nc2ccc(O)cc2)n1`, the Potency is 11.2 µM (active). Turning to `CC(C)c1ccc(OCC(=O)N(Cc2ccc(N(C)C)cc2)C2CCS(=O)(=O)C2)cc1` (stereo not given), the “activity change, positive = activation” value is -13.2%. The same measure, in the same setting: then `CC1CCCCN1Cc1c(O)ccc2c(=O)c(-c3cccc(Cl)c3)c(C(F)(F)F)oc12` (stereo not given), with 0.89%. Still for that read-out and setting: then `CCOC(=O)C1CCN(C(=O)CSc2c3c(nc4ccc(Cl)cc24)CCCC3)CC1`, with -23.6%; and `Cc1ccc(-c2cc(C(F)(F)F)c(C#N)c(SCC(=O)Nc3ccccc3)n2)cc1`, with 3.98%. `Cn1c2ccccc2c(=O)c2c(=O)n(Cc3ccco3)c(COc3ccccc3)nc21`: the Potency was 35.5 µM (active). For the molecule `CCCCCn1c(CCNC(=O)c2ccc(F)cc2)nc2ccccc21`, the “activity change, positive = activation” value is -27.6%. Consider `O=C(Cn1c(COc2ccccc2)nc2ccccc21)Nc1cc(Cl)c(Cl)cc1Cl`, for which the “activity change, positive = activation” value is -1.19%. Turning to `Cc1cc(C)c2oc(C(=O)Nc3ccc(S(=O)(=O)Nc4nccc(C)n4)cc3)cc(=O)c2c1`, the “activity change, positive = activation” value was 13.5%. Regarding `CN(c1nc2ccccc2n2c(-c3ccco3)nnc12)S(=O)(=O)c1ccccc1`, the “activity change, positive = activation” value was -3.62%. On to `CC(C)c1ccc(Cn2c(COc3ccccc3)nc3ccccc32)cc1`, for which the “activity change, positive = activation” value is -1.83%. As for `COc1ccc(C2Sc3ccccc3NC3=C2C(=O)c2ccccc23)c(OC)c1OC` (stereo not given), the “activity change, positive = activation” value is 7.57%.

Regarding `Cc1ccc(C(=O)Nc2ccc(OCc3cc(=O)n4c5c(sc4n3)CCCC5)cc2)cc1`, the “activity change, positive = activation” value was 1.24%. As to `Cn1c(-c2ccco2)nc2cc3ccccc3cc21`, the Potency was 2.51 µM (active). On to `O=C(Cn1c(=O)n(-c2ccc(F)cc2)c(=O)c2sc3ccccc3c21)NC1CCCC1`, for which the “activity change, positive = activation” value was -12.8%. Same read-out and setting: to `Cc1ccc(-n2ncc3c(=O)n(Cc4cccc(C(F)(F)F)c4)cnc32)cc1C` belongs 0.0711%.

Take `COCc1cc(C)nc(SCC(=O)Nc2cccc(C)c2)c1C#N`: the “activity change, positive = activation” value is -0.269%. On to `N/C(=N\OC(=O)c1ccc([N+](=O)[O-])cc1)c1ccccn1`, for which the Potency is 6.31 µM (active).

As for `O=C(Nc1nc2ccc(S(=O)(=O)N3CCCC3)cc2s1)C1CCCO1` (stereo not given), the “activity change, positive = activation” value is 25.8%. As for `COc1cccc(N2CCN(S(=O)(=O)c3cc(Br)cc4c3N(C(=O)C3CC3)CC4)CC2)c1`, the “activity change, positive = activation” value was -2.18%. Turning to `COc1ccc(-c2nc(-c3ccccc3)no2)c(OC)c1`, the Potency was 0.447 µM (active). Regarding `CCC1CCCCN1C(=O)Cn1c(=O)n(CCCCCC(=O)NCc2ccccc2)c(=O)c2sccc21` (stereo not given), the “activity change, positive = activation” value is -5.86%. In the case of `Cc1cccc(NC(=O)Cn2c(=O)n(CCC(C)C)c(=O)c3cccnc32)c1`, the “activity change, positive = activation” value was 1.67%. Same read-out and setting: to `COc1cc(CN(CC2CCCO2)C(=O)c2ccccc2F)cc(OC)c1OC` (stereo not given) belongs -5.28%; to `CCc1ccc(NC(=O)Cn2c(=O)n(CCC(=O)NCc3ccc4c(c3)OCO4)c(=O)c3ccccc32)cc1`, 0.862%; to `Cc1ccccc1-n1c(=O)c2ccccc2n(Cc2ccc(F)cc2)c1=O`, -3.73%. As for `O=C(Nc1cc2ccccc2oc1=O)C1CCCCC1`, the Potency is 4.47 µM (active).
